From PubChem BioAssay (Tox21) come the findings set out here.

Test [1] addresses KiSS-1 receptor (Homo sapiens) (UniProt Q969F8). As to the kind of experiment: Human kisspeptin (KISS1R) small molecule agonists, calcium flux assay in KISS1R-HEK293 cells (AID 1920064; active = well fitted activation curve with a large enough effect in the repeat runs). The gist of the method:
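Intracellular calcium mobilization in KISS1R-HEK293 cells was recorded by fluorescence (Ex/Em 480/540) for 3 min following compound addition to cells pre-loaded 1 h with calcium dye.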
(In general: Calcium flux is commonly read through the fluorescence of an indicator in the cells.)

Test [2] in a line: G protein-coupled receptor (GPCR) small molecule agonists, calcium flux assay: HEK293 wild type cell line counter screen (AID 1920065). The method, boiled down:
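In this agonist-mode screen, ATP is the positive control and DMSO the vehicle. Cells grow 18 h before a 1 h dye incubation at 37 C; signal is taken at Ex/Em 480/540 over 3 min.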

A short description of test [3]: p53 small molecule agonists, cell-based qHTS assay with human liver microsomes: qHTS cell viability counter screen (AID 1963579). Note: nearly all actives have a fitted effect of over 45% in size. Note: potency is the fitted concentration of half-maximal effect. The method, boiled down: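 Metabolically activated exposure: compounds, human liver microsomes and NADPH (0.5 mg/mL final apiece) were added to p53RE-bla cells seeded 5 h earlier, left 16 h at 37 C, and then assessed for viability by CellTiter-Glo luminescence.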
(In general: Quantitative high-throughput screening tests each substance at several concentrations.)

Test [4] can be described thus: p53 small molecule agonists, cell-based qHTS assay: qHTS cell viability counter screen (AID 1963581). Note: nearly all actives have a fitted effect of over 45% in size. The method, boiled down:
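Compounds are pinned onto HCT-116 p53RE-bla cells and left 16 h at 37 C. Following the reporter FRET read, ATP is quantified by CellTiter-Glo luminescence after 30 min at room temperature.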

Test [5] is described as follows: p53 small molecule agonists, cell-based qHTS assay (AID 1963582; active = well fitted activation curve with a large enough effect in the signal ratio in the repeat runs, not every such curve was filed as active; the % refers to the signal ratio; note: potency is the fitted concentration of half-maximal effect). The method, boiled down:
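Agonist activity was scored from beta-lactamase FRET fluorescence in p53RE-bla cells treated 16 h at 37 C with compounds in DMSO, substrate incubation being 2 h at room temperature.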

The target in test [6] is 5-hydroxytryptamine receptor 2A (Homo sapiens) (UniProt P28223). Kind of test: 5-hydroxytryptamine receptor 2A (HTR2A) small molecule antagonists, cell-based qHTS assay (AID 1963586). Note: nearly all actives have a fitted effect of over 45% in size. Note: potency is the fitted concentration of half-maximal effect. The gist of the method:
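Antagonist-mode intracellular calcium assay: DOI (4 nM) added after 5 min compound pre-incubation at room temperature to dye-loaded HTR2A-CHO cells. Fluorescence followed for 3 min, sampled every second.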

For test [7] the target is unchanged. Kind of test: 5-hydroxytryptamine receptor 2A (HTR2A) small molecule agonists, cell-based qHTS assay (AID 1963587). Note: nearly all actives have a fitted effect of over 30% in size. Note: potency is the fitted concentration of half-maximal effect. The method, boiled down: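 Kinetic calcium-flux fluorescence (2 min, 1 sec intervals) after compound addition in agonist mode. HTR2A-CHO cells were cultured 18 h, then dye-loaded 1 h at 37 C.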
Test [8] concerns the target Muscarinic acetylcholine receptor M1 (Homo sapiens) (UniProt P11229). As to the kind of experiment: Cholinergic receptor muscarinic 1 (CHRM1) small molecule antagonists, cell-based qHTS assay (AID 1963588). Note: nearly all actives have a fitted effect of over 40% in size. The gist of the method:
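CHRM1-CHO calcium-flux assay, antagonist mode. Cells were seeded 18 h, dye-loaded 1 h at 37 C and given compound for 5 min at RT, then acetylcholine was added at 50nM. FDSS fluorescence was read 3 min; 15 concentrations, three runs.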

Test [9] has the same target. Kind of test: Cholinergic receptor muscarinic 1 (CHRM1) small molecule agonists, cell-based qHTS assay (AID 1963589). Note: nearly all actives have a fitted effect of over 35% in size. The gist of the method:
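Stable CHRM1-CHO cells (human receptor) were incubated 18 h, dye-loaded for 1 h at 37 C and exposed to test compounds for agonist activity, with calcium-dependent fluorescence followed kinetically.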

Test [10] addresses Beta-2 adrenergic receptor (Homo sapiens) (UniProt P07550). Kind of test: Adrenergic beta2 receptor (ADRB2) small molecule antagonists, cell-based qHTS assay (AID 1963592). For activity change, negative = inhibition: series mostly up to about 92 µM. Note: nearly all actives have a fitted effect of over 50% in size. Note: potency is the fitted concentration of half-maximal effect. The method, boiled down:
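Cells (CHO, stable ADRB2 overexpression) incubated 18-20hr at 37C; compounds added from DMSO; agonist mix (1nM isoproterenol, 100uM IBMX, 25uM Ro-20-1724) added; 0.5hr RT; d2-cAMP and anti-cAMP-cryptate added; 1hr RT; 665/615 nm read.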

Test [11] addresses D(2) dopamine receptor (Homo sapiens) (UniProt P14416). Kind of test: Dopamine D2 receptor (DRD2) small molecule agonists, cell-based qHTS assay (AID 1963594). Note: nearly all actives have a fitted effect of over 35% in size. The method, boiled down:
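cAMP accumulation in DRD2-HEK293 cells measured by HTRF after 1 h detection; compounds added 10 min before NKH477 (200nM […]) forskolin-analogue stimulation, 30 min at room temperature, with Ro20-1724 present at 0.1 mM final.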

The target is the same in test [12]. Kind of test: Dopamine D2 receptor (DRD2) small molecule antagonists, cell-based qHTS assay (AID 1963595; active = well fitted inhibition curve with a large enough effect in the signal ratio in the repeat runs, with a control signal flat; the % refers to the signal ratio). The gist of the method:
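Antagonist mode in DRD2-HEK293 cells: after compound addition with 0.1 mM Ro20-1724, cells received quinpirole (12 nM) and NKH477 (200 nM) for 30 min at room temperature; HTRF cAMP read after 1 h detection.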

Test [13] is described as follows: p53 small molecule agonists, cell-based qHTS assay with rat liver microsomes (AID 1963578). The method, boiled down: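 Agonist mode in p53RE-bla reporter cells, with compounds co-incubated 16 h at 37 C alongside 0.5 mg/mL rat liver microsomes and 0.5 mg/mL NADPH (final), followed by a 2 h LiveBLAzer detection step.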
Test [14] addresses Gonadotropin-releasing hormone receptor (Homo sapiens) (UniProt P30968). As to the kind of experiment: Human gonadotropin-releasing hormone receptor (GnRHR) small molecule agonists, calcium flux assay in GnRHR-HEK293 cells (AID 1920063). Note: nearly all actives have a fitted effect of over 35% in size. Note: potency is the fitted concentration of half-maximal effect. The gist of the method:
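Tox21-format agonist screen using human GnRHR-expressing HEK293 cells and a fluorescent calcium dye; kinetic 3-min fluorescence reading after compound addition, 15-point concentration series run in triplicate.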

The nature of test [15]: p53 small molecule agonists, cell-based qHTS assay with human liver microsomes (AID 1963577). The method, boiled down: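 In this qHTS, p53 response-element beta-lactamase cells receive test compound together with a microsome/NADPH activating system (0.5 mg/mL final each) and are incubated 16 h at 37 C before LiveBLAzer fluorescence detection.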
Test [16] can be described thus: p53 small molecule agonists, cell-based qHTS assay with rat liver microsomes: qHTS cell viability counter screen (AID 1963580). Note: nearly all actives have a fitted effect of over 45% in size. The gist of the method:
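HCT-116 p53RE-bla, 4,000 cells/well, 5 h pre-incubation; cpd + rat liver microsomes 0.5 mg/mL + NADPH 0.5 mg/mL (final); 16 h, 37 C; CellTiter-Glo, 30 min RT; luminescence.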

Test [17] in a line: cAMP Responsive Elements (CRE) small molecule agonists, cell-based qHTS assay (AID 1963590). The method, boiled down:
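FRET-based beta-lactamase readout (LiveBLAzer B/G, 2 h RT) quantified CRE activation in HEK 293T CRE-bla cells after 3 h treatment with DMSO-dissolved compounds.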

Test [18] in a line: cAMP Responsive Elements (CRE) small molecule antagonists, cell-based qHTS assay (AID 1963591; active = well fitted inhibition curve with a large enough effect in the signal ratio in the repeat runs, not every such curve was filed as active; the % refers to the signal ratio). The gist of the method: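 qHTS in CRE-bla HEK 293T cells: compound in DMSO, then 0.25 uM NKH477 (final), 3 h at 37 °C/5% CO2; beta-lactamase FRET read-out after 2 h substrate incubation.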
In test [19] the target is Beta-2 adrenergic receptor (Homo sapiens) (UniProt P07550). Kind of test: Adrenergic beta2 receptor (ADRB2) small molecule agonists, cell-based qHTS assay (AID 1963593).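 Note: CHO cells stably overexpressing human ADRB2.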 The method, boiled down: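 CHO cells stably over-expressing ADRB2 were plated overnight at 37C, then dosed with compounds plus a stimulation mix containing 100uM IBMX and 25uM Ro-20-1724 for 0.5hr at room temperature. cAMP was measured by HTRF competition, 1hr.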
Sequence of Beta-2 adrenergic receptor (Homo sapiens) (P07550 whole entry, looked up): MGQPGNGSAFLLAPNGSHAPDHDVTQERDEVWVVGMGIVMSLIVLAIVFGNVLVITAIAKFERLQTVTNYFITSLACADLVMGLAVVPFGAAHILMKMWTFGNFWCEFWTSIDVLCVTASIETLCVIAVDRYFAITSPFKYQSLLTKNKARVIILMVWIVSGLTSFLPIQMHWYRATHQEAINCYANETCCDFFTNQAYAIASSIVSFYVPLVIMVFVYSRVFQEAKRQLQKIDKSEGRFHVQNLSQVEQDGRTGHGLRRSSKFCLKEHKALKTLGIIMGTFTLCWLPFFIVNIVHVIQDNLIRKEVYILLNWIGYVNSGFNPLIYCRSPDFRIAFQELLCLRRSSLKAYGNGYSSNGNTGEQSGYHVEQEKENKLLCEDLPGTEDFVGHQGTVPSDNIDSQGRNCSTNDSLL

SMILES strings stand for the structures. A number with no mark means an inactive call. Results filed as inconclusive are left out. Activity calls are given as the source filed them. Unless noted, calls come from the whole dose curve.
% is set by controls: 0 for no effect and ±100 for the full control effect.

Sequence of Gonadotropin-releasing hormone receptor (Homo sapiens) (P30968 whole entry, looked up): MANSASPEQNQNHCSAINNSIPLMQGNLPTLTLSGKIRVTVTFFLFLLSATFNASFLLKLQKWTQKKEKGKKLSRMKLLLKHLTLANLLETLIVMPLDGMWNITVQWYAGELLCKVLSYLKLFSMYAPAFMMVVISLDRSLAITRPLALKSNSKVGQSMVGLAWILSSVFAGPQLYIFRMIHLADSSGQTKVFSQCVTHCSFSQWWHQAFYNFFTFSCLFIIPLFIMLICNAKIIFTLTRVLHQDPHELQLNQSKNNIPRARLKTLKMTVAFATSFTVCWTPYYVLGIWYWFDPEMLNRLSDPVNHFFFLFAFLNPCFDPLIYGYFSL
Sequence of Muscarinic acetylcholine receptor M1 (Homo sapiens) (P11229 whole entry, looked up): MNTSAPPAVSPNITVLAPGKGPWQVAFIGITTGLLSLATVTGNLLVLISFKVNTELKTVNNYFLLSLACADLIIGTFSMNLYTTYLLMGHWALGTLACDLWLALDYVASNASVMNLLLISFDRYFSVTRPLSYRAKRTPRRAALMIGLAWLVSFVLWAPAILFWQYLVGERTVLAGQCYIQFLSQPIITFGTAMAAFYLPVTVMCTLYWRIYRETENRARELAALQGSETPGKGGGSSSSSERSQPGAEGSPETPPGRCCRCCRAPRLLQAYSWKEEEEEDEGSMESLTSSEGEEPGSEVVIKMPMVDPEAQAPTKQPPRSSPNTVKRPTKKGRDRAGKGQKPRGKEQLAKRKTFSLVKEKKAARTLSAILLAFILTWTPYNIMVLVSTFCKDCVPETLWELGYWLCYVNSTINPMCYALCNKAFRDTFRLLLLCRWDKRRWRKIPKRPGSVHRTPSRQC
Sequence of KiSS-1 receptor (Homo sapiens) (Q969F8 whole entry, looked up): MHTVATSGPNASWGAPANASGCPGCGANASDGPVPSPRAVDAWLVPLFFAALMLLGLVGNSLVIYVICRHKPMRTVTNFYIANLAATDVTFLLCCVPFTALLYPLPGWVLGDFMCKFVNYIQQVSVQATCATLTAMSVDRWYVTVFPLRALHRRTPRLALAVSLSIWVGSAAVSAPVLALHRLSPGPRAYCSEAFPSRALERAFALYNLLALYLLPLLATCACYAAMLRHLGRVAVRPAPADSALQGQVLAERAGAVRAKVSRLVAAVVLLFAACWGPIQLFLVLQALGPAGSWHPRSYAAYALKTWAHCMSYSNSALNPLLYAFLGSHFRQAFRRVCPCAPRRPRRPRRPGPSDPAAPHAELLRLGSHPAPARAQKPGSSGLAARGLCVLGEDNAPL
Sequence of D(2) dopamine receptor (Homo sapiens) (P14416 whole entry, looked up): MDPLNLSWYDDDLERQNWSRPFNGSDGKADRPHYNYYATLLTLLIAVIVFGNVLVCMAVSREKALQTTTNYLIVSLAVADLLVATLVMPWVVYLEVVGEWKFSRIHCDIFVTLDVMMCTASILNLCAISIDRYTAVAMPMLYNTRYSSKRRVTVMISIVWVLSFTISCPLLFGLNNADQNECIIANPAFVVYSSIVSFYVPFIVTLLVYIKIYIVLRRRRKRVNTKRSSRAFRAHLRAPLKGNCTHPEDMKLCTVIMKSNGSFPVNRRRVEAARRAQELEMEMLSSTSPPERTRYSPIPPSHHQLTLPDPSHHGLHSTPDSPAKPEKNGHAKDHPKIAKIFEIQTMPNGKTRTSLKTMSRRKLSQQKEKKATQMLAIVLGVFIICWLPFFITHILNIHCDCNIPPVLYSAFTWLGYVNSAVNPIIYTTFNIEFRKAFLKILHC
Sequence of 5-hydroxytryptamine receptor 2A (Homo sapiens) (P28223 whole entry, looked up): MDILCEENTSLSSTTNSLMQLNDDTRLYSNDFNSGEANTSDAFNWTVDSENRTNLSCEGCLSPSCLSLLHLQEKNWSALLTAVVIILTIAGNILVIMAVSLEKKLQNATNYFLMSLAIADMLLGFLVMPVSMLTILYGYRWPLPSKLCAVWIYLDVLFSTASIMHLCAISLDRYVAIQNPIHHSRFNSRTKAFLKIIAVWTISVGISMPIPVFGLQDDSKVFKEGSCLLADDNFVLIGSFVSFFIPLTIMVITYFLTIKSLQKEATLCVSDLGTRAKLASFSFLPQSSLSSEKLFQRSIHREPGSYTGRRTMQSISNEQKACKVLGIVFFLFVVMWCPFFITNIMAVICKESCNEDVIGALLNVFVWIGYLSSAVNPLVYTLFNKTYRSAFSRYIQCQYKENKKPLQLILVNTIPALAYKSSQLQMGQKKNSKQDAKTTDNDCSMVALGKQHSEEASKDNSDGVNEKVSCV

With `CCN(CC)CCCC(C)Nc1c2ccc(Cl)cc2nc2ccc(OC)cc12` (stereo unspecified), the Potency result in test [1], in test [2], in [3] and in test [4] was “inactive” throughout. Besides, the Potency in test [5] is 19.9 µM (active).

Consider `CC(=O)N(C)C`, for which the Potency result in test [6], in [7], in test [8], in test [9], in test [10] and in test [11] was “inactive” each time. In [12], the Potency result was “inactive”.

Regarding `CC(=O)N1CCN(c2ccc(OC[C@H]3CO[C@](Cn4ccnc4)(c4ccc(Cl)cc4Cl)O3)cc2)CC1`, the Potency result in [1], in test [2], in test [13], in [10] and in test [11] was “inactive” in each case.

Turning to `C=CC(=C)CCC=C(C)C`, the Potency entry in test [14], in test [2], in test [15], in test [13], in test [3] and in [16] was “inactive” in each case. The Potency entry in [4], in test [5], in test [6], in test [7], in [8] and in test [17] was “inactive” throughout. In addition, the Potency entry in test [18], in test [10], in test [11] and in test [12] was “inactive” in each case.

Consider `COc1ccc2ccccc2c1`, for which the Potency in test [6] was 33.4 µM (active). In addition, the Potency entry in test [7], in test [8], in test [9], in test [10], in [19] and in [11] was “inactive” each time. The Potency entry in test [12] is “inactive”.

With `Nc1ccc2c(c1)CN1C(=O)c3ccccc3C1=N2`, the Potency in test [14] was 6.57 µM (active); in [7], 10.4 µM (active). The activation in test [15] was 5.53% [at 13.5 µM]. Also, the activity change, negative = cytotoxicity in [16] is -20.3% [at 13.5 µM]. The activity, negative = inhibition in test [8] is 0.434% [at 12.6 µM]. For the same molecule, the activity change, negative = inhibition in test [10] was -18.2% [at 19 µM]; in [12] it was -0.331% [at 18.9 µM].

For `Cc1c(-c2ccc(O)cc2)n(Cc2ccc(OCCN3CCCCCC3)cc2)c2ccc(O)cc12`, the Potency entry in [1], in [2], in [6], in test [7], in test [9] and in test [10] was “inactive” throughout.

As for `CSc1ccc(O)cc1C`, the Potency entry in [14], in test [2], in [15], in test [13], in test [3] and in [16] was “inactive” in each case. The Potency entry in [4], in test [5], in test [6], in [7], in test [8] and in test [17] was “inactive” throughout. The Potency entry in test [18], in test [10], in [11] and in test [12] was “inactive” each time.

For `CN(C)CCCN1c2ccccc2CCc2ccccc21`, the Potency entry in test [14], in [7], in test [9], in test [17], in test [18] and in test [11] was “inactive” each time. In addition, the Potency result in test [12] is “inactive”. Also, the Potency in [10] was 29.8 µM (active).

For `CC(C)(C)NC(=O)[C@@H]1C[C@@H]2CCCC[C@@H]2CN1C[C@@H](O)[C@H](Cc1ccccc1)NC(=O)[C@H](CC(N)=O)NC(=O)c1ccc2ccccc2n1`, the Potency result in test [1], in test [2], in [10], in test [11] and in [12] was “inactive” each time.

For `CC(C)(C)C1CCCCC1=O` (stereo unspecified), the Potency entry in [14], in test [2], in test [3], in test [16], in test [4] and in [6] was “inactive” throughout. The Potency result in test [7], in test [8], in [17], in [10], in test [11] and in test [12] was “inactive” throughout.

In the case of `CC(C)(C)c1csc(-c2cc3cc(OCc4ccccc4CC(=O)O)ccc3o2)n1`, the Potency result in test [1], in test [2], in test [15], in test [6] and in test [12] was “inactive” in each case. In addition, the Potency in [3] was 45.8 µM (active).
